Drawing on ChEMBL document CHEMBL3988442, “University of Dundee, Small-Polar-MMV Screening Library” (2021), this text covers Percent Effect for 26 compounds.

Structures are written as SMILES.

Common to all, as to assay type: functional
Design in all cases: scale not given: direction of the effect not stated beside the values
Conditions in all cases: 30 µM

For test [1], the target named is T1, Aspartate--tRNA(Asp/Asn) ligase (Mycobacterium tuberculosis (strain ATCC 25618 / H37Rv)) (UniProt P9WFW3). Further: in the data most compounds retested in dose-response had high values.
T1 sequence (whole entry): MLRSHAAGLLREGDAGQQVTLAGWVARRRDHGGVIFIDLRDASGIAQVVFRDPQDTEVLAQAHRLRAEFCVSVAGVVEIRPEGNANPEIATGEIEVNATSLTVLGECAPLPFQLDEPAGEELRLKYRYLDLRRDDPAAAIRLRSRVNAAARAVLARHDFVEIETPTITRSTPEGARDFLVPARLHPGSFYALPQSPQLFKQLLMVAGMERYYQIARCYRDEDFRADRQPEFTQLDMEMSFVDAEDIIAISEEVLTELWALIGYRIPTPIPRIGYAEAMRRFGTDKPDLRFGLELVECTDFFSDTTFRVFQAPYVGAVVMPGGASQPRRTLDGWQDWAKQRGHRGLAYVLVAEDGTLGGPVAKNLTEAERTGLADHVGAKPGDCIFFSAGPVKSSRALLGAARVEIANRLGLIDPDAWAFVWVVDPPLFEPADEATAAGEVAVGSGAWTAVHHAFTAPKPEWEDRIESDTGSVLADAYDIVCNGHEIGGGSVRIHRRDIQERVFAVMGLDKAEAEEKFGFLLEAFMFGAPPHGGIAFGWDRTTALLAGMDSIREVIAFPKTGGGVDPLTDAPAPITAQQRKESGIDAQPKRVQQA
The experiment in a line: Assay for Asp RNA synthetase-1 from Mycobacterium tuberculosis.

For test [2], the target named is Shiga toxin 2 (Escherichia coli O157:H7) (UniProt P09385+P09386). The experiment in a line: E. coli 0.157:H7 Shiga Toxin SOP - stx2 screening assay.
Test [3] deals with AMP-activated protein kinase, AMPK (Homo sapiens) (UniProt P54646+O43741+P54619+Q9UGJ0+Q9Y478+Q13131+Q9UGI9). Nature of the test: AMP-dependent Kinase enzyme assay. An in vitro enzyme assay that detects ADP turnover that is directly proportional to AMPK activity. This uses naive AMPK that is activated during the assay with MK-8722.

As for `CSc1ccc(NS(=O)(=O)c2cnn(C)c2)cn1`, the results for the Percent Effect in test [1] and in test [2] were 1.57% and -7.54%, respectively.
The matching figures for `COc1ncccc1C(=O)Nc1nc2c(s1)CN(S(=O)(=O)C1CC1)CC2`: -4.8% and -20%.
On to `Cc1cnn(CC2CCCN2C(=O)c2cnc3n[nH]c(C)c3c2)c1` (configuration not stated), for which the Percent Effect was -3.6% in test [1] and -40.6% in test [2].
The matching figures for `CSCc1cccc(S(=O)(=O)N2CCSCC2)c1`: 0.639% and 0.0259%.
The matching figures for `C[C@H]1C[C@@H]2CCN(C(=O)c3cccn3C)C[C@H]2O1`: -3.96% and -0.37%.
The matching figures for `O=C(c1cccs1)N1CCC(n2nc(-c3ccco3)ccc2=O)CC1`: -0.968% and 6.63%.
Take `Cc1ccc(Cl)cc1N1CCC(CNC(=O)CCn2ccnc2)C1` (configuration not stated): the Percent Effect is -2.41% in test [1] and -19.4% in test [2].
The matching figures for `O=C(c1ccc(O)c(Cl)c1)N1CCC(c2n[nH]c(C3CC3)n2)CC1`: -0.597% and 0.843%.
In the case of `CCCn1[nH]cc/c1=N\C(=O)CN1CCOC(Cn2cc(C)cn2)C1` (configuration not stated), the Percent Effect in test [1] was -3.84%; in test [2], 8.34%.
The matching figures for `Cc1nc(COCc2cnc3n2CCN(C2CCC2)C3C)cs1` (configuration not stated): -4.78% and -5.21%.
On to `CC(NC(=O)CN(C)S(C)(=O)=O)c1nnc2n1CCCCC2` (configuration not stated), for which the values for the Percent Effect in test [1] and in test [2] were 5% and -25.1%, respectively.
The matching figures for `Cc1c(O)oc(-c2ccc(Br)cc2)nc1=O`: -1.84% and -45.4%.
The matching figures for `CC(C)(C)n1cc(C(=O)N2CCCN(Cc3cccs3)CC2)cn1`: -0.0333% and 35.3%.
The matching figures for `CCNC(=O)N1CCCC(c2noc(CC)n2)C1` (configuration not stated): -2.74% and 17.9%.
Regarding `CSc1ccccc1C(=O)C1CCCN(Cc2ccccn2)C1` (configuration not stated), in test [3], the Percent Effect is 18.7%.
Same read-out and setting: the figure for `NC1(c2nc(C(F)(F)F)cc(=O)[nH]2)CCCCC1` is -5.09%.
On to `N#Cc1ccc(CNCC(C(=O)N2CCOCC2)c2ccccc2)cc1` (configuration not stated), for which the figures for the Percent Effect in test [1] and in test [2] were 24.2% and -26%, respectively.
The matching figures for `COc1ccc(C(=O)N2CCCC(C)C2)cc1F` (configuration not stated): 0.26% and 13.7%.
The matching figures for `CC(C)c1nnc2n1CCN(CC(=O)Nc1sccc1C#N)C2`: 8.51% and 16.9%.
Take `CCOCCC(=O)N1C[C@H]2CC[C@@H]1CN(Cc1ccncc1)C2`: the Percent Effect in test [3] was 3.36%.
On to `O=C(NCC1(CO)CC1)c1cccc2ccccc12`, for which the values for the Percent Effect in test [1] and in test [2] were -3.45% and -0.178%, respectively.
For `Cn1cc(C2=CCN(CCCC(=O)Nc3ccc(C#N)cc3)CC2)cn1`, the Percent Effect in test [3] amounted to 7.78%.
On to `CS(=O)(=O)CCC(=O)N1CCC2(CCCN(C3CCOCC3)C2=O)C1` (configuration not stated), for which the results for the Percent Effect in test [1] and in test [2] were 3.37% and -8.62%, respectively.
`Cc1nnc(N2CCOC(Cn3cccn3)C2)c(C#N)c1C` (configuration not stated): the Percent Effect in test [1] was 3.88%; in test [2], 19.5%.
As to `CC(C)c1nc(C(=O)N2CCCC(n3cncn3)C2)c[nH]1` (configuration not stated), the values for the Percent Effect in test [1] and in test [2] were -5.02% and -8.87%, respectively.
Turning to `Cc1nn(C)c2nc(N3CCCCC3c3cccnc3)sc12` (configuration not stated), in test [3], the Percent Effect was -3.14%.
